From PubChem BioAssay AID1645838 (ICCB-Longwood Screening Facility, Harvard Medical School, 2021) come the findings set out here.

Out of some 2,000 compounds screened, about 100 (5%) were called active. No stated cut-off is given here; in the data, active means z-score above about 2; inactive means the rest. For the sample, actives were picked, then their nearest neighbours and some compounds at random.

A short description of this assay: supercomplex reporter luminescence per Hoechst cell count – Hoechst nuclei count (AID 1645838).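 On all read-outs here: control cybrid cells.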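 On z-score: higher means more mitochondrial supercomplex formation.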 The settings on record: Cells, luminescence/Hoechst cell count ratio; for z-score: stronger effect = higher value; for cell count: measured here: cell number, Hoechst nuclei count.
[1] abbreviates: library stock concentration (final well concentration not given) 80 uM.
Where [2] appears, read: library stock concentration (final well concentration not given) 400 uM.
The mark [3] stands for this setting: library stock concentration (final well concentration not given) 2 mM.
Where [4] appears, read: library stock concentration (final well concentration not given) 10 mM.
[5] abbreviates: library stock concentration (final well concentration not given) 46 uM.
[6] abbreviates: library stock concentration (final well concentration not given) 278 uM.
Setting [7] is: library stock concentration (final well concentration not given) 1.67 mM.

On to `Oc1cc(-c2nc(-c3ccccc3)[nH]c2-c2ccncc2)ccc1Cl`, for which, under “library stock 10 mM”, the outcome was “inactive; censored for cell count”. Besides, the z-score by setting is: under setting [1], -0.487 (inactive); under setting [2], 0.0422 (inactive); under setting [3], 0.88 (inactive). The cell count worked out at 6330 under setting [1], 6400 under setting [2] and 5020 under setting [3].

As for `CN(C)CCOc1ccc(-c2nc(-c3ccc4c(c3)CCC4=NO)c(-c3ccncc3)[nH]2)cc1`, the outcome (library stock 10 mM) is “inactive; censored for cell count”. For the same molecule, the z-score under setting [1] is -0.227 (inactive), the z-score under setting [2] was 0.545 (inactive) and the z-score under setting [3] is 2.41 (active). For the same molecule, the cell count is, setting by setting: under setting [1], 4650; under setting [2], 4190; under setting [3], 3060.

With `CS(=O)c1ccc(-c2nc(-c3ccc(F)cc3)c(-c3ccncc3)[nH]2)cc1` (centres undefined), the z-score is -1.15 (inactive) and the cell count is 5830.

Take `NC(N)=NCCCC(NC(=O)COCC(c1ccccc1)c1ccccc1)C(=O)O` (centres undefined): the z-score is -0.24 (inactive) under setting [1], -0.0902 (inactive) under setting [2], -0.0766 (inactive) under setting [3] and 0.102 (inactive) under setting [4]. Further, the cell count runs as follows: under setting [1], 5010; under setting [2], 5210; under setting [3], 5170; under setting [4], 4630.

On to `CC(C)OC(=O)CCCC=CCC1C(O)CC(O)C1C=CC(F)(F)COc1ccccc1` (centres undefined), for which the z-score under setting [1] was -0.387 (inactive), the z-score under setting [2] is -0.505 (inactive), the z-score under setting [3] is -0.421 (inactive) and the z-score under setting [4] was -0.49 (inactive). In addition, the cell count is 6260 under setting [1], 6740 under setting [2], 6050 under setting [3] and 5570 under setting [4].

In the case of `NC(CSCCB(O)O)C(=O)O` (centres undefined), the z-score reads like this: under setting [5], -0.211 (inactive); under setting [6], -0.0225 (inactive); under setting [7], -0.355 (inactive); under setting [4], -0.293 (inactive). The cell count under setting [5] worked out at 6150, the cell count under setting [6] was found to be 5500, the cell count under setting [7] worked out at 6170 and the cell count under setting [4] came to 6060.

As to `Cn1cnc2c(F)c(Nc3ccc(Br)cc3Cl)c(C(=O)NOCCO)cc21`, the outcome (library stock 10 mM) was “inactive; censored for cell count”. In addition, the z-score reads like this: under setting [1], 0.846 (inactive); under setting [2], 0.791 (inactive); under setting [3], 2.06 (active). Besides, the cell count is, setting by setting: under setting [1], 3770; under setting [2], 3780; under setting [3], 2320.

As for `Cn1cnc2c(F)c(Nc3ccc(Br)cc3F)c(C(=O)NOCCO)cc21`, the outcome (library stock 10 mM) is “inactive; censored for cell count”. For the same molecule, the z-score reads like this: under setting [1], 0.694 (inactive); under setting [2], 1.23 (inactive); under setting [3], 1.53 (inactive). Further, the cell count under setting [1] turned out to be 5250, the cell count under setting [2] is 4630 and the cell count under setting [3] worked out at 2640.

For `O=C(NOCC1CC1)c1ccc(F)c(F)c1Nc1ccc(I)cc1Cl`, the outcome (library stock 10 mM) was “inactive; censored for cell count”. Besides, the z-score is 0.248 (inactive) under setting [1], 0.901 (inactive) under setting [2] and 1.33 (inactive) under setting [3]. The cell count was 4290 under setting [1], 3900 under setting [2] and 3870 under setting [3].

In the case of `COc1cc(C=C(C#N)C(=O)Nc2nnc(C(F)(F)F)s2)ccc1OCc1ccc(C(F)(F)F)cc1C(F)(F)F`, the z-score is, setting by setting: under setting [5], -0.188 (inactive); under setting [6], -0.247 (inactive); under setting [7], -0.448 (inactive); under setting [4], -0.612 (inactive). For the same molecule, the cell count by setting is: under setting [5], 7210; under setting [6], 7400; under setting [7], 7340; under setting [4], 7260.

As for `Oc1cccc(-c2nc(N3CCOCC3)c3sccc3n2)c1`, the z-score was 3.96 (active) and the cell count is 2940.

On to `CS(=O)(=O)N1CCN(Cc2cc3nc(-c4cccc5[nH]ncc45)nc(N4CCOCC4)c3s2)CC1`, for which the outcome (library stock 10 mM) is “inactive; censored for cell count”. Besides, the z-score was -0.278 (inactive) under setting [5]; 0.147 (inactive) under setting [1]; -0.083 (inactive) under setting [6]; 0.745 (inactive) under setting [2]; 0.769 (inactive) under setting [7]; 1.48 (inactive) under setting [3]. Also, the cell count by setting is: under setting [5], 5360; under setting [1], 3950; under setting [6], 4950; under setting [2], 3220; under setting [7], 2910; under setting [3], 2350.

`Oc1cccc(-c2nc(N3CCOCC3)c3oc4ncccc4c3n2)c1`: the z-score is 2.15 (active) and the cell count was found to be 3000.

As for `CC(C)c1ccccc1OC(=O)NCCc1ccc2ccccc2c1`, the z-score is, setting by setting: under setting [5], -0.152 (inactive); under setting [6], 0.0918 (inactive); under setting [7], -0.615 (inactive); under setting [4], -0.366 (inactive). Moreover, the cell count reads like this: under setting [5], 6770; under setting [6], 6210; under setting [7], 7330; under setting [4], 5910.

As for `COc1cc(C(=O)N(CCC2CCCN2C)CC(C)=Cc2ccccc2F)cc(OC)c1OC` (centres undefined), the z-score runs as follows: under setting [5], 0.184 (inactive); under setting [6], -0.112 (inactive); under setting [7], 0.132 (inactive); under setting [4], 0.652 (inactive). The cell count was found to be 6990 under setting [5], 6820 under setting [6], 6680 under setting [7] and 5820 under setting [4].

Consider `CC#CCC(C)[C@H](O)/C=C/[C@@H]1[C@H]2C/C(=C\CCCC(=O)O)C[C@H]2C[C@H]1O` (some centres undefined), for which the z-score was -0.395 (inactive) and the cell count came to 5310.

In the case of `OC(COc1cccc2ncccc12)CN1CCN(C2c3ccccc3C3C(c4ccccc42)C3(F)F)CC1` (centres undefined), the z-score under setting [1] was 0.371 (inactive), the z-score under setting [2] was 0.508 (inactive), the z-score under setting [3] is 0.497 (inactive) and the z-score under setting [4] is -1.87 (inactive). The cell count runs as follows: under setting [1], 4630; under setting [2], 4580; under setting [3], 4340; under setting [4], 3800.

As for `O=C(c1cccs1)c1ccc(OCCCO)c(Cl)c1Cl`, the z-score was -0.51 (inactive) and the cell count came to 5410.

As for `CC1CC2OC2C=CC=CC(=O)Cc2c(Cl)c(O)cc(O)c2C(=O)O1` (centres undefined), the outcome is “inactive; censored for cell count” (library stock 278 µM), “inactive; censored for cell count” (library stock 1.67 mM) and “inactive; censored for cell count” (library stock 10 mM). Also, the z-score under setting [5] is -0.774 (inactive). Moreover, under setting [5], the cell count was determined as 7560.
